Laboratory results as given in PubChem BioAssay (NCI).
This is part of a sample that, as a whole, favours compounds with a hit. Of some 83,000 tested, about 20% had one in any assay.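 Compound tested at a single concentration for 48 hours in 96-well plates; a percent growth value below 10 was scored as active.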 Active and inactive are the calls of the source.

Tested on: HCT-15 colon
Experiment: NCI-60 one-dose screen, 48 h (100 = growth as untreated, 0 = no growth, -100 = all killed)
Conditions: 10 µM unless noted

Q: For `Fc1ccc(Nc2nc3nonc3nc2Nc2ccc(F)cc2)cc1`, which growth is on record?
A: 6.25% (active)

Q: How did the growth turn out when `COc1cc(C2CC(c3ccc(Nc4nc(Nc5ccc(F)cc5)nc(Nc5ccc(Cl)cc5)n4)cc3)=NN2C(C)=O)cc(OC)c1OC` (centres undefined) was run?
A: 65.7% (inactive)

Q: Which growth does the source give for `c1ccc2[nH]c(SSc3nc4ncncc4[nH]3)nc2c1` here?
A: 26.9% (inactive)

Q: `COc1cccc(CCC2CCCN(c3cc(C)nc(N)n3)C2)c1` (centres undefined) was tested. Which growth did it give?
A: 21.9% (inactive)

Q: `COc1cc(C2C=C(c3cccc(NC(C)=O)c3)Nc3ncnn32)cc(OC)c1OC` (centres undefined) was tested. Which growth did it give?
A: 41.4% (inactive)

Q: For `Cc1c(C(=O)O)nnn1-c1nccs1`, which growth is on record?
A: 98% (inactive)

Q: How did the growth turn out when `CC(C)c1ccc(C(=O)OC(=O)c2ccc(C(C)C)cc2)cc1` was run?
A: 95.1% (inactive)

Q: `c1ccc(-c2oc3ccccc3c2-c2ccccc2)cc1` was tested. Which growth did it give?
A: 93.6% (inactive)

Q: With `C=CC(=O)Nc1cccc(C)c1Nc1cc(-c2cccnc2Cc2c(C)c(OC)cc(OC)c2C)ncn1` as the compound, how does the growth read?
A: 42.3% (inactive)

Q: For `Clc1ccc2[nH]c3c(NCCCN4CCOCC4)ncnc3c2c1`, which growth is on record?
A: 84.1% (inactive)

Q: For `CCCCCCCC/C=C\CCCCCCCC(=O)Oc1cccc2cccnc12`, which growth is on record?
A: 81.8% (inactive)

Q: How did the growth turn out when `CCN(CC)CCCNC(=O)c1ccc(N)cc1O` was run?
A: 96.1% (inactive)

Q: For `CC(C)n1nc(C#Cc2cccc(O)c2)c2c(N)ncnc21`, which growth is on record?
A: -11.2% (active)

Q: For `CSc1ccc(Cl)c(C(=O)Nc2sccc2C(N)=O)c1`, which growth is on record?
A: 98.8% (inactive)

Q: How did the growth turn out when `COc1ccc(NC(=O)c2cccc(-c3cc(=O)c4c(O)c(OC)c(OC)cc4o3)c2)cc1` was run?
A: 107% (inactive)

Q: `CC(C)OCCCNCC(=O)Nc1ccc(S(=O)(=O)c2ccc(NC(=O)CNCCCOC(C)C)cc2)cc1` was tested. Which growth did it give?
A: 120% (inactive)

Q: With `COc1cc(/C=C/C(=O)c2cccc(-n3cc(-c4ccccc4)[nH]c3=O)c2)cc(OC)c1OC` as the compound, how does the growth read?
A: 0.0594% (active)

Q: `C[C@@H]1C(=O)N(C[C@H](Cc2ccccc2)NC(=O)OCc2ccccc2)[C@]1(Cc1ccccc1)C(=O)OC(C)(C)C` was tested. Which growth did it give?
A: 62.9% (inactive)

Q: `Oc1ccccc1-c1nc2ccccn2c1NCCN1CCOCC1` was tested. Which growth did it give?
A: 99.4% (inactive)

Q: Which growth does the source give for `COc1ccc(/C(C)=C(\c2ccc(Cl)cc2)c2ccc(OCCCN(C)C)cc2)cc1F` here?
A: 7.7% (active)

Q: For `COc1cc2ccccc2cc1C(=O)NC(=S)Nc1ccc(-c2nc3ccccc3[nH]2)cc1`, which growth is on record?
A: 78.5% (inactive)

Q: `O=[N+]([O-])c1ccc2[nH]cc(-c3c4ccsc4cc4[nH]c5ccc([N+](=O)[O-])cc5c34)c2c1` was tested. Which growth did it give?
A: 11.3% (inactive)

Q: With `CCOC(=O)c1nnn(C(Cc2ccccc2Cl)C(=O)OCC)c1C` (centres undefined) as the compound, how does the growth read?
A: 107% (inactive)

Q: For `Cc1nc(Nc2ccccn2)sc1C(=O)/C=C/c1ccc(Br)cc1`, which growth is on record?
A: 30.4% (inactive)

Q: `CN(C)c1ccc(/C=C/c2c(F)cccc2F)cc1` was tested. Which growth did it give?
A: 98.6% (inactive)

Q: `N#Cc1c(-c2ccc(C(F)(F)F)cc2)cc(N2CC(O)C2)n2c1nc1ccccc12` was tested. Which growth did it give?
A: 85.7% (inactive)

Q: For `O=C1c2ccccc2C(=O)c2cc(Cn3cc[n+](Cc4ccc5ccccc5c4)c3)ccc21`, which growth is on record?
A: 98.1% (inactive)

Q: How did the growth turn out when `O=C(CC12CC3CC(CC(C3)C1)C2)NCCOCCOCCOCCNC(=O)c1cc2c(o1)C(=O)c1ccccc1C2=O` was run?
A: -78.5% (active)

Q: How did the growth turn out when `Oc1[nH]c2ccccc2c1/C=c1/cc2c(c(-c3ccc(F)cc3)n1)=Nc1ccccc1-2` was run?
A: -18.1% (active)

Q: Which growth does the source give for `N#Cc1c(N)nc2c(nnn2-c2cccc(C(F)(F)F)c2)c1N` here?
A: 86.3% (inactive)

Q: With `CN(C)CN1CCN(c2ccc3nc(-c4ccc5nc(-c6ccc(C(F)(F)F)cc6)[nH]c5c4)[nH]c3c2)CC1` as the compound, how does the growth read?
A: 91.6% (inactive)

Q: How did the growth turn out when `COC(=O)Nc1nc2ccc(C(=O)C3CC3)cc2[nH]1` was run?
A: -1.31% (active)

Q: `CC1(C)N=C(N)N=C(N)N1c1ccc(Cl)c(Cl)c1` was tested. Which growth did it give?
A: 30.6% (inactive)

Q: `O=C1NC(=S)S/C1=C\N1N=C(c2ccc(Cl)cc2)CC1c1ccc(F)cc1` (centres undefined) was tested. Which growth did it give?
A: 78.5% (inactive)

Q: With `Cc1nc(Nc2ccc(NC(=S)Nc3ccccc3)cc2)nc2nc(Nc3ccc(S(=O)(=O)O)cc3)[nH]c(=O)c12` as the compound, how does the growth read?
A: 127% (inactive)

Q: How did the growth turn out when `CCOc1cc(N)ccc1C(=O)NCCCN(CC)CC` was run?
A: 106% (inactive)

Q: With `NC(N)=N/N=C(/c1ccccc1)c1ccccc1F` as the compound, how does the growth read?
A: 22% (inactive)

Q: With `CC(c1ccc(-n2cccn2)cc1)c1cnc(N2CCc3ccc(C(N)=O)cc3C2)s1` (centres undefined) as the compound, how does the growth read?
A: 69.3% (inactive)

Q: Which growth does the source give for `CC(/C=N/NC(=O)c1cc(-c2ccco2)[nH]n1)=C\c1ccccc1` here?
A: 93.2% (inactive)
